# Mm-Cpn inhibitor – Inhibitors of TCP-1 ring complex (TRiC) of Methanococcus maripaludis (MmCpn): qHTS; purified Mm-Cpn ATPase, ADP Transcreener TR-FRET; Potency, µM (highest dose often 76.9 µM), without a hit: at the top dose activity, negative = inhibition, most hits filed as inhibitors; hit rate 0.031% among 330,000; note: potency is the fitted concentration of half-maximal effect; nearly all actives have a fitted effect of over 80% in size
#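 Measured: ADP formation by purified Mm-CPN. Conditions: 25 nM protein, 10 uM ATP, Tris pH 7.4 with Mg2+, K+ and DTT, 37°C for 30 min. Detection: Transcreener HTRF after 30 min at room temperature.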
# VDR inhibitor – Inhibitors of the vitamin D receptor (VDR): qHTS | VDR-SRC2-3 peptide fluorescence polarization, 2 h | hit rate 0.93% among 400,000 | Potency, µM, inactives show max response, negative = inhibition, actives largely listed as inhibitors | Vitamin D3 receptor (Homo sapiens), P11473 | AID 504847, 2011; note: potency is the fitted concentration of half-maximal effect
#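 FP read-out; VDR + SRC2-3 coactivator peptide; 23 nl compound by pintool; 2 h RT incubation; reagents held at 4 deg C, protected from light.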
# Sfp inh – qHTS Assay for Inhibitors of Bacillus subtilis Sfp phosphopantetheinyl transferase (PPTase). Biochemical Sfp PPTase activity, qHTS. Potency, µM, for the others: largest response in the series, negative = inhibition, hits mostly inhibitors. hit rate 3.5% among 310,000;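 note: the enzyme is Sfp with the accession as filed and its product quenches rhodamine fluorescence; potency is the fitted concentration of half-maximal effect; 0% = enzyme reaction without inhibitor and -100% = no enzyme wells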
#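 After 15 min at room temperature with compound, 15 nM Sfp received 5 uM rhodamine-CoA plus 12.5 uM BHQ-2-ybbR (50 mM Hepes pH 7.6, 10 mM MgCl2). Rate came from the fluorescence difference over 30 min, ex 525/em 598 nm.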
# G9a inh – qHTS Assay for Inhibitors of Histone Lysine Methyltransferase G9a; Histone-lysine N-methyltransferase EHMT2 (Homo sapiens), Q96KQ7; G9a H3K9 monomethylation, AlphaScreen, 2 h; Potency, µM (titrated, usually from 102 µM), without a hit: top-dose activity, negative = inhibition, actives largely listed as inhibitors; hit rate 8.8% among 350,000; AID 504332, 2011; note: potency is the fitted concentration of half-maximal effect; nearly all actives have a fitted effect of over 75% in size
#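 Readings reflect AlphaScreen signal from monomethyl-H3K9 antibody detection. HMT at 20 nM; substrate b-H3K9 500 nM; cofactor SAM 20 uM; 2 h RT reaction; compounds tested as titrations in qHTS with 15 min preincubation.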
# CCT modulator – High-Throughput Screening for Modulators of Cytosolic Chaperonin Activity; purified chaperonin ATPase assay, HTRF ADP detection, 30 min; activity change, % (concentration not given with the values), hits read low; hit rate 0.3% among 360,000; in the data active = activity change below about -30%
#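 We incubate TRiC, 40 or 20 nM final, with library compounds at 76 uM and 10 uM ATP for 30 min at 37 °C. ADP formed is detected with Transcreener HTRF reagents after 30 min at room temperature.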
# PLK1 PBD inh – qHTS for Inhibitors of PLK1-PDB (polo-like kinase 1 - polo-box domain): Primary Screen | Plk1 PBD binding of FITC phosphopeptide, fluorescence polarization | Potency, µM, for the others: max response, negative = inhibition, usual class: inhibitors | hit rate 2.8% among 360,000 | AID 720504, 2013; note: potency is the fitted concentration of half-maximal effect; series mostly up to about 57 µM; nearly all actives have a fitted effect of over 65% in size
# Target sequence (P53350 whole entry, looked up, the tested form may be a part): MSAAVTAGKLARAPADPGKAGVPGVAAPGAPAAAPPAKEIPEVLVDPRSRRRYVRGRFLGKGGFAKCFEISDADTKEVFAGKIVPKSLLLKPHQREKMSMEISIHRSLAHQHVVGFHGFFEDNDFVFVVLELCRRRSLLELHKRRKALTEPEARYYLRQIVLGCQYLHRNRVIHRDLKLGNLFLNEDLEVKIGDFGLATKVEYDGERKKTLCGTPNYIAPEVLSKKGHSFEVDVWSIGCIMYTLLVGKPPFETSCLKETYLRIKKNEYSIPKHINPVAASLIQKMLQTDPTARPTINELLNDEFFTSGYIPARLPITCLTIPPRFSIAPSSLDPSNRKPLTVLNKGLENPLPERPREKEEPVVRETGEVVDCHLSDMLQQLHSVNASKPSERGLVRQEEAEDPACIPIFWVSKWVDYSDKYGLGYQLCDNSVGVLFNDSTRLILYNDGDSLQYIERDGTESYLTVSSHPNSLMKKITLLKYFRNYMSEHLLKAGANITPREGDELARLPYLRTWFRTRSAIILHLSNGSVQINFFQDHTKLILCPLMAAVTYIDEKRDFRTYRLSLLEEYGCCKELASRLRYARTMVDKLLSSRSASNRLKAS
# Starred values were filed as active, the others as inactive; ? = inconclusive; / = not tested or not shown; [ ] = dose if it differs, or a comment. The list is not random: actives were taken first. Their share in the collection is about 10%. Unless noted, calls come from the whole dose curve; as a rule, active = well fitted curve in the direction sought with a large enough effect; inconclusive = small, poorly fitted or top-dose-only effect, or another doubt; inactive = no such curve, though single readings can be large; an effect the other way counts as inactive or inconclusive. Unless noted, % is set by controls: 0 for no effect and ±100 for the full control effect.
SMILES,Mm-Cpn inhibitor,VDR inhibitor,Sfp inh,G9a inh,CCT modulator,PLK1 PBD inh
CSc1nnc(NC(=O)CCc2ccccc2)s1,-9%,9%,-9%,/,0,-12%
O=C(Cn1c2ccccc2c(=O)c2ccccc21)N/N=C/c1ccc(N2CCCC2)c([N+](=O)[O-])c1,1%,0%,-11%,-27%,-1,-5%
CCOC(=O)NC1(NCC(C)C)Oc2ccccc2O1,-10%,-8%,79µM*,0.89µM*,-2,-5%
Cc1cccc(-c2noc(CN(C(=O)c3ccccc3Cl)C(C)C)n2)c1,/,1%,/,4%[59 µM],/,/
CC(=O)OC[C@H]1O[C@@H](n2ccc(=O)[nH]c2=S)C(OC(C)=O)C1OC(C)=O (some centres not stated),1%,-6%,-25%,-1%[59 µM],0,-2%
COc1cccc(CNC(=O)c2c(O)nc3ccccn3c2=O)c1,/,0%,/,?,/,/
CCC1CCCCN1C(=O)COc1ccc2c(c1)OCO2 (configuration not stated),0%,1%,-1%,71µM*,0,-6%
CCNc1ncc2ncc(=O)n(C)c2n1,/,-2%,10%,-1%[12.7 µM],/,/
Cc1nc2ccccn2c1-c1ccnc(=S)[nH]1,1%,?,10µM*,10µM*,-2,27µM*
CCOC(=O)c1c(N)sc(C(=O)OCCOC)c1C,0%,79µM*,25µM*,11µM*,1,9.5µM*
CC1CC(C)(C)CC2(C1)NC(=O)N(CC(=O)N1CCN(Cc3ccc(C#N)cc3)CC1)C2=O (configuration not stated),-1%,5%,/,50µM*,0,3%
O=C(c1ccco1)N1CCN(C(=O)c2cccc3c2C(=O)N(C2CCCCC2)C3)CC1,0%,-14%,-23%,45µM*,-1,-3%
Cc1ccc(-n2nc(C)c(NC(=O)COC(=O)c3ccccc3NCCO)c2C)cc1,-2%,5%,/,50µM*,-1,-4%
COC(=O)N/N=C(\C)c1ccc(C)c([N+](=O)[O-])c1,-1%,-12%,-7%,-5%,0,-1%
CCn1c(SCC(=O)Nc2ccc(N3CCOCC3)c(Cl)c2)nnc1-c1ccc(N)cc1,1%,5%,4%,45µM*,-2,-7%
O=C(Nc1ccc(-c2nnn(CC(=O)N3CCN(C(=O)c4ccco4)CC3)n2)cc1)c1ccccc1F,-2%,/,-3%,56µM*,/,/
CC(=O)Nc1nc(C)c(C(C)=O)s1,-21%,-2%,-14%,-6%[59 µM],1,1%
Cc1ccc(NC(=O)c2ccc(-n3c(C)nnc3C)cc2)cc1F,/,2%,/,9%[59 µM],/,/
Cc1nn(-c2ccccc2)c(OC(=O)c2ccccc2F)c1S(=O)(=O)c1ccccc1,/,-21%,/,?,/,/
O=C(O)c1ccccc1N/C=C\[N+](=O)[O-],2%,16%,56µM*,67%,2,-5%
CC(=O)Oc1cccc(N2C(=O)c3cccc4c([N+](=O)[O-])ccc(c34)C2=O)c1,-6%,-13%,0%,40µM*,1,?
COc1ccc(NC(=O)c2ccc3c(c2)NC(=O)CS3)cc1S(=O)(=O)Nc1ccc(Br)cc1,-10%,-26%,18µM*,/,-2,?
CCN(CC)CCN(C(=O)CCS(=O)(=O)c1ccccc1)c1nc2cc(C)cc(C)c2s1,0%,-20%,8%,35µM*,1,-13%
Cc1ccc(NC(=O)CCn2c(=O)[nH]c3ccsc3c2=O)cc1,4%,-15%,5%,2%,1,2%
Cc1ccccc1NS(=O)(=O)c1nnc(NC(=O)c2ccco2)s1,/,7%,/,?,/,/
SMILES,Mm-Cpn inhibitor,VDR inhibitor,Sfp inh,G9a inh,CCT modulator,PLK1 PBD inh
COc1ccc(C2C3=C(NCCN=C3c3ccccc3)C(=O)N2c2ccccc2)c(OC)c1 (configuration not stated),-3%,1%,-17%,12%,-60*,2%
Cc1ccc2nc3nc4ccc[nH]c4cc3c2c1,/,/,-5%,/,/,/
CC(C)(C)CC(=O)NC1CC(=O)N(c2ccc3c(c2)OCCO3)C1 (configuration not stated),/,2%,/,9%[59 µM],/,/
O=C(/C=C/c1cccc(O)c1)c1cccnc1,-5%,56µM*,-26%,?,-1,?
NC1=NC[C@@H](Cc2ccc(O)cc2)N1CCc1cccc2ccccc12,1%,3%,89µM*,24%[12.7 µM],-1,4%
Cc1ccc(NC(=O)Nc2sc(=S)n(C)c2C)cc1,1%,-11%,56µM*,25µM*,-1,?
COc1ccccc1CNc1nc(=S)[nH]c2cc(OC)c(OC)cc12,0%,5%,-7%,79µM*,1,-20%
CCCCN(CC)C(=O)c1ccc2c(c1)NC(=O)c1ccccc1S2,/,-4%,/,-30%[59 µM],/,/
CCOC(=O)c1cc(-c2ccccc2)n(CC(=O)Nc2ccc(OC)cc2OC)c1C,/,15%,/,-17%[59 µM],/,/
CCOC(=O)c1nnn(-c2ccc([N+](=O)[O-])cc2[N+](=O)[O-])c1C,-13%,-2%,0%,-16%,1,-12%
Cc1ccc(N=Cc2sc(O)c3ccccc23)c(C)c1,3%,-23%,22µM*,8.9µM*,-2,65%
Cn1cnc(S(=O)(=O)N2CCCC(C(=O)NCc3ccc(F)cc3)C2)c1 (configuration not stated),/,8%,/,7%[12.7 µM],/,/
COc1ccccc1C(=O)NN1C(=O)/C(=C/c2cccn2C)SC1=S,-2%,/,6%,/,/,/
COc1ccc(NC(=O)/C(Cl)=C(/Cl)S(=O)Cc2ccccc2Cl)cn1 (configuration not stated),-6%,?,22µM*,10µM*,-4,1.5µM*
COc1ccc(-c2ccc3c(N)c(C(=O)c4cccc(OC)c4)sc3n2)cc1,-9%,16%,-14%,50µM*,1,-1%
O=C(NCc1cccc(F)c1)C1CCN(c2nn3cc(-c4ccc(F)cc4)nc3s2)CC1,/,8%,/,1%[59 µM],/,/
CC1=C(C(=O)Nc2ccccc2)C(c2ccc(Cl)cc2)n2c(s/c(=C/c3cccc(OCC(=O)O)c3)c2=O)=N1 (configuration not stated),-6%,?,50µM*,?,1,?
COc1cccc(CN2CCSCC2)c1,0%,1%,-20%,40µM*,5,-3%

# Compound activity (PubChem BioAssay)
